In PubChem BioAssay AID623880 (Broad Institute, 2012):
Potency and affinity values are given separately. Active and inactive are the calls of the source.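 Rule for the calls: active = compounds lowering HDL dye uptake whose fitted half-effect dose is at most twice the top valid dose; inconclusive = flat curve with moderate signal loss, or poor fit; inactive = the rest.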

Biological target: Scavenger receptor class B member 1 (Mus musculus) (UniProt Q61009)
Experiment: inhibitors of SR-BI dependent HDL uptake, dose response, ldlA[mSR-BI] CHO cells, fluorescence plate reader, dry powder, set 9 (AID 623880)

Chain of Scavenger receptor class B member 1 (Mus musculus) (Q61009 whole entry, looked up): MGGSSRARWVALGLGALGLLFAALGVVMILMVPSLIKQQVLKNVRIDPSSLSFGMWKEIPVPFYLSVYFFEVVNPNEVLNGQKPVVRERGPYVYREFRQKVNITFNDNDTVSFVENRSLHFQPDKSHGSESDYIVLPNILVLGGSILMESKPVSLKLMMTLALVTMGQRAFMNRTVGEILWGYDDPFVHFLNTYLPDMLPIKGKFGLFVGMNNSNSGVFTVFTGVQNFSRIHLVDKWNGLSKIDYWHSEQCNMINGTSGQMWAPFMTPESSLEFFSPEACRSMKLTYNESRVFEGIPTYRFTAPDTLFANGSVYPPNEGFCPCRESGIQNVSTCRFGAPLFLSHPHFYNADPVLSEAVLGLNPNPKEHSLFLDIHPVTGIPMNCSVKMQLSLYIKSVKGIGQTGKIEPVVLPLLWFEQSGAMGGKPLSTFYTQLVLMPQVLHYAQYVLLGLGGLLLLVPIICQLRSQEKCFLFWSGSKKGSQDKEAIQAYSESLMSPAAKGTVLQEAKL

Compound: Cc1ccc(OCc2cc(C(=O)N3CCCC(O)C3)no2)cn1 (stereo unspecified)
- outcome: inactive
